{
  "source": "paper PMC11062922",
  "about": "(Nature Chemical Biology, 2023)",
  "set-up_in_all_cases": "species or system human, MV4-11 + K-562 + COLO205 + SK-N-BE2 + OVCAR-8",
  "key": {"ACVR1B": {"tested_on": "ACVR1B", "settings": "read-out: apparent Kd; compound concentrations:100 nM and 1000 nM (sheet 'Samples'); n = 1"}, "PRKD2": {"tested_on": "PRKD2", "settings": "read-out: apparent Kd; compound concentrations:100 nM and 1000 nM (sheet 'Samples'); n = 1"}, "PRKD3": {"tested_on": "PRKD3", "settings": "read-out: apparent Kd; compound concentrations:100 nM and 1000 nM (sheet 'Samples'); n = 1"}, "DDR1": {"tested_on": "DDR1", "settings": "read-out: apparent Kd; compound concentrations:100 nM and 1000 nM (sheet 'Samples'); n = 1"}, "DDX3X;DDX3Y": {"tested_on": "DDX3X;DDX3Y", "settings": "read-out: apparent Kd; compound concentrations:100 nM and 1000 nM (sheet 'Samples'); n = 1"}, "MAPK10": {"tested_on": "MAPK10", "settings": "read-out: apparent Kd; compound concentrations:100 nM and 1000 nM (sheet 'Samples'); n = 1"}, "MAPK14": {"tested_on": "MAPK14", "settings": "read-out: apparent Kd; compound concentrations:100 nM and 1000 nM (sheet 'Samples'); n = 1"}, "MAPK9": {"tested_on": "MAPK9", "settings": "read-out: apparent Kd; compound concentrations:100 nM and 1000 nM (sheet 'Samples'); n = 1"}, "MAPKAPK2": {"tested_on": "MAPKAPK2", "settings": "read-out: apparent Kd; compound concentrations:100 nM and 1000 nM (sheet 'Samples'); n = 1"}, "NLK": {"tested_on": "NLK", "settings": "read-out: apparent Kd; compound concentrations:100 nM and 1000 nM (sheet 'Samples'); n = 1"}, "ACVR2B": {"tested_on": "ACVR2B", "settings": "read-out: apparent Kd, n = 1"}, "DJA1": {"tested_on": "T1, DJA1", "T1 construct": "gene DNAJA1", "settings": "read-out: apparent Kd; compound concentrations: 100 nM and 1000 nM (sheet 'Samples'), CATDS: 0.27071673816178898; n = 1"}, "PIK3CD": {"tested_on": "PIK3CD", "settings": "read-out: apparent Kd; compound concentrations: 100 nM and 1000 nM (sheet 'Samples'), CATDS: 0.64872041714686801; n = 1"}, "TGFBR1": {"tested_on": "TGFBR1", "settings": "read-out: apparent Kd; compound concentrations:100 nM and 1000 nM (sheet 'Samples'); n = 1"}, "TNIK": {"tested_on": "TNIK", "settings": "read-out: apparent Kd; compound concentrations:100 nM and 1000 nM (sheet 'Samples'); n = 1"}, "FLT3": {"tested_on": "FLT3", "settings": "read-out: apparent Kd; compound concentrations: 100 nM and 1000 nM (sheet 'Samples'), CATDS: 0.189547770315381; n = 1"}, "FLT4": {"tested_on": "FLT4", "settings": "read-out: apparent Kd; compound concentrations: 100 nM and 1000 nM (sheet 'Samples'), CATDS: 0.63854178875025103; n = 1"}, "PDGFRB": {"tested_on": "PDGFRB", "settings": "read-out: apparent Kd, n = 1"}, "ACVR1": {"tested_on": "ACVR1", "settings": "read-out: apparent Kd; compound concentrations:100 nM and 1000 nM (sheet 'Samples'); n = 1"}, "BMPR1A": {"tested_on": "BMPR1A", "settings": "read-out: apparent Kd; compound concentrations:100 nM and 1000 nM (sheet 'Samples'); n = 1"}, "CDK6": {"tested_on": "CDK6", "settings": "read-out: apparent Kd; compound concentrations:100 nM and 1000 nM (sheet 'Samples'); n = 1"}, "MAP2K2": {"tested_on": "MAP2K2", "settings": "read-out: apparent Kd; compound concentrations:100 nM and 1000 nM (sheet 'Samples'); n = 1"}, "MAP2K5": {"tested_on": "MAP2K5", "settings": "read-out: apparent Kd; compound concentrations:100 nM and 1000 nM (sheet 'Samples'); n = 1"}, "NNT": {"tested_on": "NNT", "settings": "read-out: apparent Kd; compound concentrations:100 nM and 1000 nM (sheet 'Samples'); n = 1"}, "NQO1": {"tested_on": "NQO1", "settings": "read-out: apparent Kd; compound concentrations:100 nM and 1000 nM (sheet 'Samples'); n = 1"}, "PRKCI": {"tested_on": "PRKCI", "settings": "read-out: apparent Kd; compound concentrations:100 nM and 1000 nM (sheet 'Samples'); n = 1"}, "PRKCZ": {"tested_on": "PRKCZ", "settings": "read-out: apparent Kd; compound concentrations:100 nM and 1000 nM (sheet 'Samples'); n = 1"}, "PTK6": {"tested_on": "PTK6", "settings": "read-out: apparent Kd; compound concentrations:100 nM and 1000 nM (sheet 'Samples'); n = 1"}, "RIOK2": {"tested_on": "RIOK2", "settings": "read-out: apparent Kd; compound concentrations:100 nM and 1000 nM (sheet 'Samples'); n = 1"}, "RIPK2": {"tested_on": "RIPK2", "settings": "read-out: apparent Kd; compound concentrations:100 nM and 1000 nM (sheet 'Samples'); n = 1"}, "TESK2": {"tested_on": "TESK2", "settings": "read-out: apparent Kd; compound concentrations:100 nM and 1000 nM (sheet 'Samples'); n = 1"}, "TP53RK": {"tested_on": "TP53RK", "settings": "read-out: apparent Kd; compound concentrations:100 nM and 1000 nM (sheet 'Samples'); n = 1"}, "[1]": {"settings": "compound concentrations:100 nM and 1000 nM (sheet 'Samples')"}},
  "note": "Where two headings read alike, the source gives them in different places.",
  "data": [
    {"molecule": "Cc1cccc(-c2cc(Nc3ccncc3)c3ccccc3n2)n1", "note": "[GSK223675A]", "values": [
      {"measurement": "potency estimated from few doses", "setting": "ACVR1B", "result": 21.7, "unit": "nM"},
      {"measurement": "potency estimated from few doses", "setting": "PRKD2", "result": 293, "unit": "nM"},
      {"measurement": "potency estimated from few doses", "setting": "PRKD3", "result": 590, "unit": "nM"}
    ]},
    {"molecule": "CNc1ncc2cc(Oc3ccc(F)cc3F)c(=O)n(C)c2n1", "note": "[RO5083957-000]", "values": [
      {"measurement": "potency estimated from few doses", "setting": "ACVR1B", "result": 853, "unit": "nM"},
      {"measurement": "potency estimated from few doses", "setting": "DDR1", "result": 958, "unit": "nM"},
      {"measurement": "potency estimated from few doses", "setting": "DDX3X;DDX3Y", "result": 1740, "unit": "nM"},
      {"measurement": "potency estimated from few doses", "setting": "MAPK10", "result": 1750, "unit": "nM"},
      {"measurement": "potency estimated from few doses", "setting": "MAPK14", "result": 618, "unit": "nM"},
      {"measurement": "potency estimated from few doses", "setting": "MAPK9", "result": 1640, "unit": "nM"},
      {"measurement": "potency estimated from few doses", "setting": "MAPKAPK2", "result": 843, "unit": "nM"},
      {"measurement": "potency estimated from few doses", "setting": "NLK", "result": 1800, "unit": "nM"}
    ]},
    {"molecule": "Fc1cc(Cl)ccc1Nc1ccnc2cc(I)ccc12", "note": "[GW551191X]", "values": [
      {"measurement": "potency estimated from few doses", "setting": "ACVR2B; compound concentrations: 100 nM and 1000 nM (sheet 'Samples'), CATDS: 0.26563205076169", "result": 1340, "unit": "nM"},
      {"measurement": "potency estimated from few doses", "setting": "DJA1", "result": 1260, "unit": "nM"},
      {"measurement": "potency estimated from few doses", "setting": "PIK3CD", "result": 203, "unit": "nM"}
    ]},
    {"molecule": "Cc1cccc(-c2nc(C)cc(Nc3ccncc3)n2)n1", "note": "[GSK257997A]", "values": [
      {"measurement": "potency estimated from few doses", "setting": "ACVR1B", "result": 431, "unit": "nM"},
      {"measurement": "potency estimated from few doses", "setting": "PRKD2", "result": 408, "unit": "nM"},
      {"measurement": "potency estimated from few doses", "setting": "PRKD3", "result": 1590, "unit": "nM"},
      {"measurement": "potency estimated from few doses", "setting": "TGFBR1", "result": 75.9, "unit": "nM"}
    ]},
    {"molecule": "Nc1nc(-c2cccc(Cl)c2)c(-c2ccc3ncccc3n2)s1", "note": "[GW780159X]", "values": [
      {"measurement": "potency estimated from few doses", "setting": "ACVR1B", "result": 1.63, "unit": "nM"},
      {"measurement": "potency estimated from few doses", "setting": "MAPK14", "result": 1440, "unit": "nM"},
      {"measurement": "potency estimated from few doses", "setting": "MAPKAPK2", "result": 1000, "unit": "nM"},
      {"measurement": "potency estimated from few doses", "setting": "PRKD2", "result": 815, "unit": "nM"},
      {"measurement": "potency estimated from few doses", "setting": "TNIK", "result": 2040, "unit": "nM"}
    ]},
    {"molecule": "CC(=O)Nc1ccc(COc2ccc(Nc3ccnc4cc(-c5ccccn5)ccc34)cc2)cc1.Cl", "note": "[GW440148A]", "values": [
      {"measurement": "potency estimated from few doses", "setting": "ACVR2B; compound concentrations: 100 nM and 1000 nM (sheet 'Samples'), CATDS: 0.26489055890019297", "result": 482, "unit": "nM"},
      {"measurement": "potency estimated from few doses", "setting": "FLT3", "result": 1250, "unit": "nM"},
      {"measurement": "potency estimated from few doses", "setting": "FLT4", "result": 88.5, "unit": "nM"},
      {"measurement": "potency estimated from few doses", "setting": "PDGFRB; compound concentrations: 100 nM and 1000 nM (sheet 'Samples'), CATDS: 0.185767501667575", "result": 1340, "unit": "nM"}
    ]},
    {"molecule": "Cc1cc(O)cc(C)c1/C=C/c1cncc(C(N)=O)c1", "note": "[GW435821X_KCGS]", "values": [
      {"measurement": "potency estimated from few doses", "setting": "ACVR1", "result": 107, "unit": "nM"},
      {"measurement": "potency estimated from few doses", "setting": "ACVR2B; [1]", "result": 26.5, "unit": "nM"},
      {"measurement": "potency estimated from few doses", "setting": "BMPR1A", "result": 1200, "unit": "nM"},
      {"measurement": "potency estimated from few doses", "setting": "CDK6", "result": 120, "unit": "nM"},
      {"measurement": "potency estimated from few doses", "setting": "MAP2K2", "result": 179, "unit": "nM"},
      {"measurement": "potency estimated from few doses", "setting": "MAP2K5", "result": 2600, "unit": "nM"},
      {"measurement": "potency estimated from few doses", "setting": "NNT", "result": 2010, "unit": "nM"},
      {"measurement": "potency estimated from few doses", "setting": "NQO1", "result": 1150, "unit": "nM"},
      {"measurement": "potency estimated from few doses", "setting": "PDGFRB; [1]", "result": 1570, "unit": "nM"},
      {"measurement": "potency estimated from few doses", "setting": "PRKCI", "result": 2300, "unit": "nM"},
      {"measurement": "potency estimated from few doses", "setting": "PRKCZ", "result": 1470, "unit": "nM"},
      {"measurement": "potency estimated from few doses", "setting": "PTK6", "result": 1460, "unit": "nM"},
      {"measurement": "potency estimated from few doses", "setting": "RIOK2", "result": 2280, "unit": "nM"},
      {"measurement": "potency estimated from few doses", "setting": "RIPK2", "result": 96.7, "unit": "nM"},
      {"measurement": "potency estimated from few doses", "setting": "TESK2", "result": 1250, "unit": "nM"},
      {"measurement": "potency estimated from few doses", "setting": "TNIK", "result": 2400, "unit": "nM"},
      {"measurement": "potency estimated from few doses", "setting": "TP53RK", "result": 1440, "unit": "nM"}
    ]}
  ]
}
